Reference: PubChem BioAssay
Active and inactive are the calls of the source. Unless noted, the rule behind the calls is not given here.

How the values were obtained:
[1] = compound effects on lung adenocarcinoma cell viability – A549, calcein-AM fluorescence, 48 h, basal, profiling panel (AID 1162); conditions: higher = more signal; note: test concentration not given here
[2] = compound effects on differentiated 3T3-L1 adipocyte viability – cell-based, 3T3-L1 adipocytes, calcein-AM fluorescence, 48 h, basal, profiling panel (AID 1163); conditions: 3T3-L1 adipocytes viability, higher = more signal; note: test concentration not given here
[3] = compound effects on hepatocellular carcinoma cell viability – HepG2, calcein-AM fluorescence, 48 h, basal, profiling panel (AID 1164); conditions: higher = more signal; note: test concentration not given here
[4] = compound effects on multiple myeloma cell viability – MM1S, calcein-AM fluorescence, 48 h, basal, profiling panel (AID 1165); conditions: higher = more signal; note: test concentration not given here
[5] = calcein-AM signal in unstimulated myeloma cells – cell-based, calcein-AM fluorescence, 48 h, PK04 Diversity Set, profiling panel (AID 1166); conditions: RPMI8226 myeloma viability, higher = more signal;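 note: cells grown under basal conditions without added stimulus; test concentration not given here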
[6] = JC-1 mitochondrial signal, unstimulated HepG2 cells – cell-based, JC-1 fluorescence, 24 h, 100 nL compound, profiling panel (AID 1167); conditions: HepG2 mitochondrial potential, higher = more signal; note: test concentration not given here
[7] = JC-1 mitochondrial signal, unstimulated adipocytes – cell-based, JC-1 fluorescence, 3T3-L1 adipocytes, 24 h, 100 nL compound, profiling panel (AID 1168); conditions: JC-1 mitochondrial fluorescence, higher = more signal, called active from +8 up or from −8 down; note: test concentration not given here
[8] = JC-1 mitochondrial signal, unstimulated myeloma cells – cell-based, JC-1 fluorescence, RPMI8226, 24 h, 100 nL compound, profiling panel (AID 1169); conditions: JC-1 mitochondrial potential fluorescence, higher = more signal; note: test concentration not given here
[9] = JC-1 mitochondrial signal, unstimulated MM1S myeloma – cell-based, JC-1 fluorescence, 24 h, 100 nL compound, profiling panel (AID 1170); conditions: MM1S mitochondrial potential, higher = more signal; note: test concentration not given here
[10] = resazurin metabolic signal in A549 cells – cell-based, resazurin fluorescence, 24 h, PK04 Diversity Set, profiling panel (AID 1171); conditions: A549 viability, higher = more signal, called active from +8 up or from −8 down; note: test concentration not given here
[11] = resazurin metabolic signal in HepG2 cells – cell-based, resazurin fluorescence, 24 h, PK04 Diversity Set, profiling panel (AID 1172); conditions: HepG2 viability, higher = more signal; note: test concentration not given here
[12] = budding yeast growth changes without added modifier – OD600, strain BY4716, 24 h, basal condition, primary screen (AID 1173); conditions: S. cerevisiae BY4716 growth, OD600, 24 h; higher = more signal, called active from +8 up or from −8 down
[13] = viability profiling in MM1S myeloma cells – cell-based, resazurin fluorescence, basal, 24 h, PK04 Diversity Set, profiling panel (AID 1174); conditions: higher = more signal, called active from +8 up or from −8 down; note: test concentration not given here
[14] = biological target: Dihydroorotate dehydrogenase (quinone), mitochondrial (Plasmodium falciparum (isolate 3D7)) (UniProt Q08210); assay: inhibition of P. falciparum DHODH – biochemical, C-terminal His tag, absorbance 600 nm, primary screen (AID 1175); conditions: PfDHODH enzyme, DCIP absorbance 600 nm; higher = more signal, called active from +8 up or from −8 down;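 note: recombinant parasite enzyme with a five histidine tag at its C terminus; test concentration not given here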
Dihydroorotate dehydrogenase (quinone), mitochondrial (Plasmodium falciparum (isolate 3D7)), sequence (Q08210 whole entry, looked up): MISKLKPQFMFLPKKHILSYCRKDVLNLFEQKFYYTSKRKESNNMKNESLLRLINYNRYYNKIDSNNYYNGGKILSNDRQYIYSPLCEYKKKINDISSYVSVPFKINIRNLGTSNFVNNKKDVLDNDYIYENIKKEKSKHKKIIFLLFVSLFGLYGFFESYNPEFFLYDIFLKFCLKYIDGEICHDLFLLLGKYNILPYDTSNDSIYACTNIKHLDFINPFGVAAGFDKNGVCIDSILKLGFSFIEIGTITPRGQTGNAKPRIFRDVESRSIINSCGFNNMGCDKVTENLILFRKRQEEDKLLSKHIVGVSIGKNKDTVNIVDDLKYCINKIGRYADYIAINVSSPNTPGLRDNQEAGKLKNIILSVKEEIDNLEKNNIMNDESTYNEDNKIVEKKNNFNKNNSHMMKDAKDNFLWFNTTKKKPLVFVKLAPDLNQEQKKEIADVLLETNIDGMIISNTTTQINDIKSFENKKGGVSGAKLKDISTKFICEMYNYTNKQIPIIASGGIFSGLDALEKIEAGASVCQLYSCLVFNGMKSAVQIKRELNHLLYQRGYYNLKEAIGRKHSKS

[15] = inhibition of PAO1 biofilm formation – strain PAO1, LB-PBS medium, absorbance 600 nm, primary screen (AID 1176); note: test concentration not given here; conditions: P. aeruginosa PAO1 growth/biofilm, A600, 12 h; higher = more signal
[16] = growth modulation of vineyard yeast isolate – strain RM11-1a, OD600, basal, 24 h, primary screen (AID 1177);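 note: cultures grown under basal conditions with no added stressor; test concentration not given here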; conditions: S. cerevisiae RM11-1a growth, OD600, 24 h; higher = more signal, called active from +8 up or from −8 down
[17] = growth of efflux-deficient E. coli DRC39 – strain DRC39, OD650, 24 h, E. coli filamentation inducers, primary screen (AID 1178);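 note: growth measured as culture turbidity by optical density at 650 nm; test concentration not given here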; conditions: E. coli DRC39 acrAB, higher = more signal, called active from +8 up or from −8 down
[18] = growth of efflux-deficient E. coli DRC39 – strain DRC39, OD650, 48 h, E. coli filamentation inducers, primary screen (AID 1179);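 note: screen aims at cell division blockers that make cells filament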; conditions: E. coli DRC39 delta-acrAB growth, higher = more signal, called active from +8 up or from −8 down
[19] = viability profiling in RPMI8226 myeloma cells – cell-based, resazurin fluorescence, basal, 24 h, PK04 Diversity Set, profiling panel (AID 1180); conditions: higher = more signal;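 note: RPMI8826 multiple myeloma cell line at 5000 cells per well; test concentration not given here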
[20] = biological target: E3 ubiquitin-protein ligase XIAP (Homo sapiens) (UniProt P98170); assay: small molecules binding XIAP protein – biophysical, small-molecule microarray, fluorescence 635 nm, primary screen (AID 1181); conditions: higher = more signal;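 note: score merges 667 nm emission and signal to noise over triplicate slides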
E3 ubiquitin-protein ligase XIAP (Homo sapiens), sequence (P98170 whole entry, looked up): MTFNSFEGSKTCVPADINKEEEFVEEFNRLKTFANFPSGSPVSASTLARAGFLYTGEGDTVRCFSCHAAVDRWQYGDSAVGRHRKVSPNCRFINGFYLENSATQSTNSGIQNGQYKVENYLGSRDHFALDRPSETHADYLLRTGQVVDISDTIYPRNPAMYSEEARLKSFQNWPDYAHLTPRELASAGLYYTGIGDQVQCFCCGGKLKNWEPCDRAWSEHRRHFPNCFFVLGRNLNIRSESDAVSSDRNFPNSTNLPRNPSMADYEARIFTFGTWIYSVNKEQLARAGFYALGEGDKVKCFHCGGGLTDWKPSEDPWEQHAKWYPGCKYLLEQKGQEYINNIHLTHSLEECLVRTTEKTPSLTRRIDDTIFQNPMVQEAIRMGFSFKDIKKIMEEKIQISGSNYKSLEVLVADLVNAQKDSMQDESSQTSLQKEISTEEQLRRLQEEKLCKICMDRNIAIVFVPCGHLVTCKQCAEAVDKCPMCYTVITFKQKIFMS

| SMILES | z-score [1] | z-score [2] | z-score [3] | z-score [4] | z-score [5] | z-score [6] | z-score [7] | z-score [8] | z-score [9] | z-score [10] | z-score [11] | z-score [12] | z-score [13] | composite z-score [14] | z-score [15] | z-score [16] | z-score [17] | z-score [18] | z-score [19] | composite z-score [20] |
| --- | --- | --- | --- | --- | --- | --- | --- | --- | --- | --- | --- | --- | --- | --- | --- | --- | --- | --- | --- | --- |
| COc1ccc(CCNC(=O)[C@@H]2c3ccccc3C(=O)N(CC34CC5CC(CC(C5)C3)C4)[C@H]2c2ccc(CO)cc2)cc1 | 0.263 | 1.63 | 0.463 | -1.39 | -0.559 | 1.47 | -0.138 (inactive) | -0.435 | -0.0819 | 0.228 (inactive) | 0.556 | -0.547 (inactive) | -1.05 (inactive) | 0.12 (inactive) | 0.565 (inactive) | -0.134 (inactive) | 0.517 (inactive) | 0.119 (inactive) | 0.618 | 0.399 |
| CN(C)CCCC[C@@H]1NC(=O)[C@@H]2C[C@H](C(=O)NCc3ccc(F)cc3)[C@H](c3ccc(O)cc3)N2C1=O | -0.467 | -0.904 | 0.263 | 0.135 | -0.0865 | 0.393 | -0.0839 (inactive) | -0.963 | -0.187 | -0.454 (inactive) | -0.188 | 0.444 (inactive) | -0.0976 (inactive) | -1.14 (inactive) | 0.559 (inactive) | -0.605 (inactive) | 0.012 (inactive) | 0.0344 (inactive) | -0.0587 | -0.0448 |
| COc1ccc(C#Cc2ccc3c(c2)[C@]2(C(=O)N3)[C@H](C(=O)Nc3nc4ccccc4s3)[C@H]3C(=O)O[C@H](c4ccccc4)[C@H](c4ccccc4)N3[C@@H]2c2ccc(OCCO)cc2)cc1 | -0.255 | 0.183 | 0.044 | -2.63 | -0.988 | -3.48 | -1.95 (inactive) | -1.21 | -2.1 | 0.135 (inactive) | 0.839 | 2.43 (inactive) | -0.625 (inactive) | -22.3 (active) | 2.93 (inactive) | 2.53 (inactive) | 0.544 (inactive) | 0.196 (inactive) | -0.639 | 0.0849 |
| COc1ccc(CCNC(=O)[C@@]2(Sc3ccc(C)cc3)CC(=O)N(C(C)C)[C@@H]2c2ccc(CO)cc2)cc1 | 0.353 | 0.356 | -0.453 | -0.169 | 0.0991 | -0.41 | 0.0372 (inactive) | 0.043 | 0.277 | -0.107 (inactive) | -0.335 | 0.748 (inactive) | -0.416 (inactive) | 0.557 (inactive) | 0.745 (inactive) | 1.06 (inactive) | -0.252 (inactive) | -0.602 (inactive) | -0.218 | 0.0132 |
| COCCOC(=O)N1C(=O)[C@@]2(c3cc(C#CC4=CCCCC4)ccc31)[C@H](C(=O)N1CCN(c3ncccn3)CC1)[C@H]1C(=O)O[C@H](c3ccccc3)[C@H](c3ccccc3)N1[C@@H]2c1ccccc1OCCO | -0.793 | 1.36 | -0.435 | -1.24 | -1.88 | -0.0311 | 10.6 (active) | -0.645 | -1.47 | 0.738 (inactive) | 1.32 | 1.23 (inactive) | 1.02 (inactive) | 0.598 (inactive) | 4.43 (inactive) | 1.64 (inactive) | -0.368 (inactive) | -0.514 (inactive) | 0.318 | -0.312 |
| COc1ccc([Si](C)(C)[C@H]2[C@H](CC(=O)N3Cc4ccccc4C[C@H]3CO)O[C@@]3(C(=O)N(Cc4cccc(N5C(=O)c6cccc7cccc5c67)c4)c4ccccc43)[C@@H]2C)cc1 | 0.653 | 0.986 | -0.475 | -2.54 | -4.12 | 0.813 | 0.611 (inactive) | -1.19 | -1.72 | -1.02 (inactive) | -0.539 | -0.563 (inactive) | -2.76 (inactive) | -1.88 (inactive) | 1.49 (inactive) | 1.95 (inactive) | 0.643 (inactive) | 0.209 (inactive) | -2 | 0.0153 |
| COCC(=C=CC[C@@H](O)c1ccc(OCCO)cc1)C[C@@H](O)COCc1ccccc1 | 0.517 | 0.657 | 0.712 | 0.105 | 0.0253 | -1.77 | 0.914 (inactive) | -0.725 | -1.03 | 0.583 (inactive) | 0.948 | -0.81 (inactive) | 0.891 (inactive) | -2.32 (inactive) | 0.801 (inactive) | -1.31 (inactive) | 0.789 (inactive) | 0.859 (inactive) | 0.804 | 0.24 |
| COC(=O)c1c(CC[C@@H](CO)NC(=O)N[C@@H](Cc2ccccc2)Cn2cc(-c3cncn3C)nn2)oc(C(C)=O)c1C(=O)OC | -0.184 | 1.15 | -0.382 | 0.732 | -1.81 | -0.321 | 0.724 (inactive) | -0.442 | -0.322 | -0.208 (inactive) | -0.649 | -0.615 (inactive) | 0.448 (inactive) | -2.95 (inactive) | -1.25 (inactive) | -0.688 (inactive) | 0.681 (inactive) | 0.438 (inactive) | -0.332 | 0.14 |
